# In all, about 5,500 compounds went through this assay and about 2,000 (36%) were called active. Roughly 18% stayed inconclusive and do not appear here. This is one part of the list. A number with no mark means an inactive call. No stated cut-off is given here; in the data, active means normalized growth mostly below about 0.91 (no sharp cut-off); inconclusive means no clear call, values can overlap the other calls; inactive means mostly above about 0.92.
# Test: chemical genetic growth profiling, strain panel (AID 1159580);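 further: tested at 20 µM; growth read once vehicle control cultures reached saturation at 30 °C; 1 = growth at the plate median or of vehicle wells; lower values mean less growth of the strain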
# Conditions: growth OD
# [1] = S. cerevisiae deletion strains, locus YHR030C, strain SLT2, hits give low values
# [2] = S. cerevisiae deletion strains, locus YHR079C, strain IRE1, hits give low values
# [3] = S. cerevisiae deletion strains, locus YJL095W, strain BCK1, hits give low values
# [4] = S. cerevisiae deletion strains, locus YJR066W, strain TOR1, hits give low values
# [5] = S. cerevisiae deletion strains, locus YLR113W, strain HOG1, hits give low values
# [6] = S. cerevisiae deletion strains, locus YNL183C, strain NPR1, hits give low values
# [7] = S. cerevisiae deletion strains, locus YOR231W, strain MKK1, hits give low values
# [8] = S. cerevisiae deletion strains, locus YPL256C, strain CLN2, hits give low values
# [9] = S. cerevisiae deletion strains, locus YDR150W, strain NUM1, hits give low values
# [10] = S. cerevisiae deletion strains, locus YGR229C, strain SMI1, hits give low values
# [11] = S. cerevisiae deletion strains, locus YPL055C, strain LGE1, hits give low values
# [12] = S. cerevisiae deletion strains, locus YPL241C, strain CIN2, hits give low values
# [13] = S. cerevisiae deletion strains, locus YDL101C, strain DUN1, hits give low values
smiles,measurement,setting,value
COC(=O)C(c1ccccc1)C1CCCCN1 (stereo unspecified),normalized growth,[1],0.978
same,normalized growth,[2],0.975
same,normalized growth,[3],0.974
same,normalized growth,[4],0.934
same,normalized growth,[5],0.95
same,normalized growth,[6],0.891
same,normalized growth,[7],0.971
same,normalized growth,[8],0.972
O=C(NCCNCC(O)COc1ccc(O)cc1)N1CCOCC1 (stereo unspecified),normalized growth,"S. cerevisiae deletion strains, locus YAL040C, strain CLN3, hits give low values",0.976
same,normalized growth,"S. cerevisiae deletion strains, locus YCL061C, strain MRC1 (second series), hits give low values",1
same,normalized growth,[9],0.993
same,normalized growth,"S. cerevisiae deletion strains, locus YDR363W, strain ESC2, hits give low values",1.01
same,normalized growth,"S. cerevisiae deletion strains, locus YER002W, strain NOP16, hits give low values",1.02
same,normalized growth,[10],1.02
same,normalized growth,"S. cerevisiae deletion strains, locus YMR307W, strain GAS1, hits give low values",0.997
same,normalized growth,"S. cerevisiae deletion strains, locus YNL128W, strain TEP1, hits give low values",0.998
same,normalized growth,"S. cerevisiae deletion strains, locus YNL175C, strain NOP13, hits give low values",0.998
same,normalized growth,"S. cerevisiae deletion strains, locus YNL197C, strain WHI3, hits give low values",0.993
same,normalized growth,"S. cerevisiae deletion strains, locus YNL224C, strain SQS1, hits give low values",0.997
same,normalized growth,"S. cerevisiae deletion strains, locus YOR083W, strain WHI5 (second series), hits give low values",1.01
same,normalized growth,[11],1.02
same,normalized growth,[12],1
Cc1ccc(OS(=O)(=O)c2ccc(Cl)cc2)c([N+](=O)[O-])n1,normalized growth,"S. cerevisiae deletion strains, locus YAL013W, strain DEP1, hits give low values",0.965
same,normalized growth,"S. cerevisiae deletion strains, locus YBR229C, strain ROT2, hits give low values",0.987
same,normalized growth,[13],0.932
same,normalized growth,"S. cerevisiae deletion strains, locus YDL134C, strain PPH21, hits give low values",0.968
same,normalized growth,[9],0.833
same,normalized growth,"S. cerevisiae deletion strains, locus YEL061C, strain CIN8, hits give low values",0.964
same,normalized growth,"S. cerevisiae deletion strains, locus YGR078C, strain PAC10, hits give low values",0.931
same,normalized growth,[10],0.978
same,normalized growth,[1],0.775
same,normalized growth,"S. cerevisiae deletion strains, locus YHR087W, strain rtc3, hits give low values",0.975
same,normalized growth,"S. cerevisiae deletion strains, locus YJR043C, strain POL32, hits give low values",0.945
same,normalized growth,"S. cerevisiae deletion strains, locus YJR075W, strain HOC1, hits give low values",0.917
same,normalized growth,"S. cerevisiae deletion strains, locus YKL190W, strain CNB1, hits give low values",0.968
same,normalized growth,"S. cerevisiae deletion strains, locus YLR039C, strain RIC1, hits give low values",0.895
same,normalized growth,"S. cerevisiae deletion strains, locus YLR058C, strain SHM2 (second series), hits give low values",0.988
same,normalized growth,"S. cerevisiae deletion strains, locus YLR085C, strain ARP6, hits give low values",0.875
same,normalized growth,"S. cerevisiae deletion strains, locus YLR262C, strain YPT6, hits give low values",0.908
same,normalized growth,"S. cerevisiae deletion strains, locus YML094W, strain GIM5, hits give low values",0.953
same,normalized growth,"S. cerevisiae deletion strains, locus YMR219W, strain ESC1, hits give low values",0.973
same,normalized growth,"S. cerevisiae deletion strains, locus YMR263W, strain SAP30, hits give low values",0.95
same,normalized growth,"S. cerevisiae deletion strains, locus YNL153C, strain GIM3, hits give low values",0.936
same,normalized growth,"S. cerevisiae deletion strains, locus YNL298W, strain CLA4 (second series), hits give low values",0.915
same,normalized growth,"S. cerevisiae deletion strains, locus YNL322C, strain KRE1, hits give low values",0.976
same,normalized growth,"S. cerevisiae deletion strains, locus YNR030W, strain Alg12, hits give low values",0.943
same,normalized growth,[11],0.962
same,normalized growth,[12],0.943
same,normalized growth,"S. cerevisiae deletion strains, locus YPR135W, strain CTF4, hits give low values",0.877
same,normalized growth,"S. cerevisiae strains, strain wild type, hits give low values",0.949
Cc1ccc(OS(=O)(=O)c2c(Cl)sc(Cl)c2Br)c([N+](=O)[O-])n1,normalized growth,"S. cerevisiae deletion strains, locus YAR019C, strain CDC15, hits give low values",0.964
same,normalized growth,"S. cerevisiae deletion strains, locus YBL105C, strain PKC1, hits give low values",0.964
same,normalized growth,"S. cerevisiae deletion strains, locus YBR135W, strain CKS1, hits give low values",0.968
same,normalized growth,"S. cerevisiae deletion strains, locus YBR136W, strain MEC1, hits give low values",0.967
same,normalized growth,"S. cerevisiae deletion strains, locus YBR160W, strain CDC28, hits give low values",0.963
same,normalized growth,"S. cerevisiae deletion strains, locus YDL017W, strain CDC7, hits give low values",0.957
same,normalized growth,"S. cerevisiae deletion strains, locus YDL028C, strain MPS1, hits give low values",0.972
same,normalized growth,[13],0.956
same,normalized growth,"S. cerevisiae deletion strains, locus YDL108W, strain KIN28, hits give low values",0.965
same,normalized growth,"S. cerevisiae deletion strains, locus YDL132W, strain cdc53, hits give low values",0.961
same,normalized growth,"S. cerevisiae deletion strains, locus YDL214C, strain PRR2, hits give low values",0.962
same,normalized growth,"S. cerevisiae deletion strains, locus YDR052C, strain DBF4, hits give low values",0.968
same,normalized growth,"S. cerevisiae deletion strains, locus YDR054C, strain cdc34, hits give low values",0.956
same,normalized growth,"S. cerevisiae deletion strains, locus YDR226W, strain ADK1, hits give low values",0.953
same,normalized growth,"S. cerevisiae deletion strains, locus YDR477W, strain SNF1, hits give low values",0.97
same,normalized growth,"S. cerevisiae deletion strains, locus YER123W, strain YCK3, hits give low values",0.952
same,normalized growth,"S. cerevisiae deletion strains, locus YER133W, strain GLC7, hits give low values",0.975
same,normalized growth,"S. cerevisiae deletion strains, locus YFL009W, strain cdc4, hits give low values",0.961
same,normalized growth,"S. cerevisiae deletion strains, locus YFL029C, strain CAK1, hits give low values",0.96
same,normalized growth,"S. cerevisiae deletion strains, locus YFR003C, strain YPI1, hits give low values",0.961
same,normalized growth,"S. cerevisiae deletion strains, locus YFR019W, strain FAB1, hits give low values",0.98
same,normalized growth,"S. cerevisiae deletion strains, locus YFR028C, strain CDC14, hits give low values",0.965
same,normalized growth,"S. cerevisiae deletion strains, locus YGR040W, strain KSS1, hits give low values",0.972
same,normalized growth,"S. cerevisiae deletion strains, locus YGR052W, strain FMP48, hits give low values",1
same,normalized growth,"S. cerevisiae deletion strains, locus YGR092W, strain DBF2, hits give low values",0.951
same,normalized growth,[1],0.961
same,normalized growth,[2],0.929
same,normalized growth,"S. cerevisiae deletion strains, locus YHR082C, strain KSP1, hits give low values",1.07
same,normalized growth,"S. cerevisiae deletion strains, locus YHR205W, strain SCH9, hits give low values",0.953
same,normalized growth,"S. cerevisiae deletion strains, locus YIL147C, strain SLN1, hits give low values",0.966
same,normalized growth,[3],0.968
same,normalized growth,"S. cerevisiae deletion strains, locus YJL128C, strain PBS2, hits give low values",0.909
same,normalized growth,"S. cerevisiae deletion strains, locus YJL157C, strain FAR1, hits give low values",0.96
same,normalized growth,"S. cerevisiae deletion strains, locus YJR016C, strain ILV3, hits give low values",0.965
same,normalized growth,"S. cerevisiae deletion strains, locus YJR066W, strain TOR1 (second series), hits give low values",0.956
same,normalized growth,[4],1.02
same,normalized growth,"S. cerevisiae deletion strains, locus YKL048C, strain ELM1, hits give low values",0.965
same,normalized growth,"S. cerevisiae deletion strains, locus YKL067W, strain YNK1, hits give low values",0.959
same,normalized growth,"S. cerevisiae deletion strains, locus YKL101W, strain HSL1, hits give low values",0.979
same,normalized growth,"S. cerevisiae deletion strains, locus YKL193C, strain SDS22, hits give low values",0.963
same,normalized growth,"S. cerevisiae deletion strains, locus YKL203C, strain TOR2, hits give low values",0.991
same,normalized growth,[5],0.818 (active)
same,normalized growth,"S. cerevisiae deletion strains, locus YLR133W, strain CKI1, hits give low values",0.968
same,normalized growth,"S. cerevisiae deletion strains, locus YLR403W, strain SFP1, hits give low values",0.967
same,normalized growth,"S. cerevisiae deletion strains, locus YML070W, strain DAK1, hits give low values",0.959
same,normalized growth,"S. cerevisiae deletion strains, locus YMR001C, strain CDC5, hits give low values",0.957
same,normalized growth,"S. cerevisiae deletion strains, locus YMR205C, strain PFK2 (second series), hits give low values",0.971
same,normalized growth,"S. cerevisiae deletion strains, locus YMR277W, strain FCP1, hits give low values",0.961
same,normalized growth,"S. cerevisiae deletion strains, locus YNL006W, strain LST8, hits give low values",0.962
same,normalized growth,"S. cerevisiae deletion strains, locus YNL020C, strain ARK1, hits give low values",0.971
same,normalized growth,"S. cerevisiae deletion strains, locus YNL161W, strain CBK1, hits give low values",0.968
same,normalized growth,[6],1.01
same,normalized growth,"S. cerevisiae deletion strains, locus YNL207W, strain RIO2, hits give low values",0.955
same,normalized growth,"S. cerevisiae deletion strains, locus YNL222W, strain SSU72, hits give low values",0.971
same,normalized growth,"S. cerevisiae deletion strains, locus YNL307C, strain MCK1 (second series), hits give low values",0.965
same,normalized growth,"S. cerevisiae deletion strains, locus YOL078W, strain AVO1, hits give low values",0.967
same,normalized growth,"S. cerevisiae deletion strains, locus YOL136C, strain PFK27, hits give low values",0.957
same,normalized growth,"S. cerevisiae deletion strains, locus YOR061W, strain CKA2, hits give low values",0.962
same,normalized growth,"S. cerevisiae deletion strains, locus YOR119C, strain RIO1, hits give low values",1.04
same,normalized growth,[7],0.942
same,normalized growth,"S. cerevisiae deletion strains, locus YOR329C, strain SCD5, hits give low values",0.959
same,normalized growth,"S. cerevisiae deletion strains, locus YPL031C, strain PHO85, hits give low values",0.959
same,normalized growth,"S. cerevisiae deletion strains, locus YPL153C, strain RAD53, hits give low values",0.963
same,normalized growth,"S. cerevisiae deletion strains, locus YPL204W, strain HRR25, hits give low values",0.978
same,normalized growth,"S. cerevisiae deletion strains, locus YPL209C, strain IPL1, hits give low values",0.963
same,normalized growth,[8],0.92
same,normalized growth,"S. cerevisiae deletion strains, locus YPR025C, strain CCL1, hits give low values",0.964
same,normalized growth,"S. cerevisiae deletion strains, locus YPR106W, strain ISR1, hits give low values",0.961
same,normalized growth,"S. cerevisiae deletion strains, locus YPR111W, strain DBF20, hits give low values",0.948
same,normalized growth,"S. cerevisiae deletion strains, strain NNK1, hits give low values",0.956
same,normalized growth,"S. cerevisiae deletion strains, strain TSCII, hits give low values",0.957

# Source: PubChem BioAssay AID1159580 (chemical genetic matrix, 2015)
